# Source: PubChem BioAssay
# The list is not random: actives were taken first. Their share in the collection is about 2.4%.
# DYRK1A inh – rat Dyrk1A kinase inhibitors, primary screen, biochemical, single point, plate reader; Dual specificity tyrosine-phosphorylation-regulated kinase 1A (Rattus norvegicus), Q63470; ADP-Glo luminescence, NFATc1 peptide; inhibition, % at 12.5 µM; actives 0.43% (n = 310,000);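 further: plate controls were vehicle with enzyme for no effect and no enzyme for full effect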
# MITF TRPM1 HTS – activators of MITF-driven TRPM1 promoter reporter, primary screen, cell-based, SK-MEL-5, luciferase, single point; SK-MEL-5 TRPM1-promoter luciferase, 24 h; % of positive control, neutral wells = 0; activation, % at 12.5 µM; actives 0.75% (n = 300,000);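 active means mean activation of at least 80% with every replicate also reaching 80%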;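 further: 0% = neutral control wells and 100% = parthenolide positive control wells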
# miR122 inh – miR-122 Renilla sensor signal increase in Huh7, primary screen, miR-122 inhibitor project, cell-based, single point, plate reader | Huh7 miR-122 Renilla luciferase sensor, 48 h; neutral wells = 0, positive control = 100 | activation (reporter increase), % at 12.5 µM | actives 0.3% (n = 340,000) | AID 602342, 2012;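 active means mean replicate activation score at least 90 and every replicate individually at or above 90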;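 further: higher luciferase means less miR-122 activity so hits act as miR-122 inhibitors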
# INS-1E GSIS act – GLuc luminescence reporter in INS-1E cells, primary screen for activators of glucose-dependent secretion of insulin. INS-1E GLuc reporter insulin secretion, 2-3 h. activation, % at 16.6 µM. actives 0.61% (n = 370,000). AID 743287, 2014;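 active means lowest replicate activation of at least 40%, so every replicate reaches that level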;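 further: 0% = median of neutral control wells and 100% = median of IBMX positive control wells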
# Wnt act – Wnt/beta-catenin pathway activators, primary screen, cell-based, plate reader, single point; Wnt/beta-catenin reporter cell assay, activator; activation, % at 9.35 µM; actives 1.2% (n = 300,000); in the data active means activation above about 30%, passing the limit was not always enough;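 further: 0% = neutral control wells and 100% = positive control wells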
# NSD2 HMT inh – NSD2 histone methyltransferase inhibitors, primary screen, biochemical, AlphaScreen, single concentration, set 2 | actives 0.54% (n = 310,000) | Histone-lysine N-methyltransferase NSD2 (Homo sapiens), O96028 | NSD2 peptide methylation, 120 min | inhibition, % at 12.5 µM
# Target sequence (O96028 whole entry, looked up): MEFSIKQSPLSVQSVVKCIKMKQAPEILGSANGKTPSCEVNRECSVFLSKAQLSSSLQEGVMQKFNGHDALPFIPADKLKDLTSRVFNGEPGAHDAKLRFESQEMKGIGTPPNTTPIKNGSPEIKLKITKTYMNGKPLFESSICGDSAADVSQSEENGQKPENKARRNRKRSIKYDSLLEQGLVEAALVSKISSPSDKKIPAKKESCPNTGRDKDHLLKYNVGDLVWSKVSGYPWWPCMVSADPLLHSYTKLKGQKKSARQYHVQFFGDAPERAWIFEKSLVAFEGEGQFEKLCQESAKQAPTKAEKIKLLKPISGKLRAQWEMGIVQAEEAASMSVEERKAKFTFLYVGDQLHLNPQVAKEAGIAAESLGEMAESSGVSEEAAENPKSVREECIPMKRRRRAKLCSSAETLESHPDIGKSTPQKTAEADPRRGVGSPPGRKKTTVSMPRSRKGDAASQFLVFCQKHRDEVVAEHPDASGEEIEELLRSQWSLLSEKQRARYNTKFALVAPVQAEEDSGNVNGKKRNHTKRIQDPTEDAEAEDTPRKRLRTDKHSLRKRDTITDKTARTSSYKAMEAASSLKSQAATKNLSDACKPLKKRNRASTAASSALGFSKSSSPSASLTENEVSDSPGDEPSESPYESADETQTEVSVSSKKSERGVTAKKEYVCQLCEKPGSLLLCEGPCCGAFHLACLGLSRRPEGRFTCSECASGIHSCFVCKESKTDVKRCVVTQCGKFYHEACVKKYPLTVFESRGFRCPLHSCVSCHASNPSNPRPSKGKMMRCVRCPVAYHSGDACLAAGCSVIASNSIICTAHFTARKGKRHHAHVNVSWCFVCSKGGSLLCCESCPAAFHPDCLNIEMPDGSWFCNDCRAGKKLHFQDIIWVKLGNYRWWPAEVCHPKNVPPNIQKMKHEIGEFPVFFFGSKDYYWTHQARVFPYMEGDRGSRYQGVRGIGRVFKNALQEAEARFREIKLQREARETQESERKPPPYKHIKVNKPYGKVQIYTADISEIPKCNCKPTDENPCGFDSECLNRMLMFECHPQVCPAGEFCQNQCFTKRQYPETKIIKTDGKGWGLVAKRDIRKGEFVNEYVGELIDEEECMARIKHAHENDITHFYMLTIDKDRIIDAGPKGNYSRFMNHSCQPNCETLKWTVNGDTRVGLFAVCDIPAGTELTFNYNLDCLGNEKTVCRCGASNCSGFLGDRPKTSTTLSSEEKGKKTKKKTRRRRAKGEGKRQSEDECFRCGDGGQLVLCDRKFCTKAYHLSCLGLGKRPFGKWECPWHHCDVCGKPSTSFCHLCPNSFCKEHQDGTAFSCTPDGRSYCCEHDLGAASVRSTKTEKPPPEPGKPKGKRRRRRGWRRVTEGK
# * = called active by the depositor; ? = inconclusive; / = no result given; + = active, no number; ! = not active in a repeat; [ ] = another dose, or the depositor's remark. Unless noted, no stated cut-off is given here; in the data, active means inhibition above about 50%; inactive means the rest.
SMILES,DYRK1A inh,MITF TRPM1 HTS,miR122 inh,INS-1E GSIS act,Wnt act,NSD2 HMT inh
COc1ccccc1CNC(=O)C[C@@H]1C=C[C@@H](NC(=O)CN(C)C)[C@H](CO)O1,/,/,/,-3,/,/
Cc1c(C(=O)OCC(=O)NCC2CCCO2)cccc1[N+](=O)[O-] (stereo not drawn),2,-11,0,18,37*,0
C[C@@H]1CN([C@@H](C)CO)C(=O)c2cc(NC(=O)Nc3ccccc3)ccc2O[C@@H](C)CCCCO[C@@H]1CN(C)C(=O)Nc1ccccc1,/,/,/,-1,/,/
C[C@H](CO)N1C[C@H](C)[C@@H](CN(C)C(=O)CC2CC2)Oc2cc(C#CC(C)(C)O)ccc2S1(=O)=O,/,/,2[16.7 µM],44*,/,/
CCN(CC)C(=O)c1ccccc1NS(=O)(=O)c1ccc(C)cc1,2,-9,4,43*,/,15
CC(C)OCCCNC(=O)c1c(N)n(/N=C/c2ccccn2)c2nc3ccccc3nc12,-4,/,-8,76*,/,-7
Cc1ccc2cc(CCNC(=O)CCCc3ccccc3)c(=O)[nH]c2c1,-3,-12,0,/,-3,1
Cc1nnc(Sc2cc(NCCCO)c([N+](=O)[O-])c3nonc23)s1,2,-73,/,75*,-6,/
COc1ccc(-c2cc(-c3ccc(OC)cc3)[nH]n2)cc1,3,?,4,-3,49*,-7
O=C(CSc1nnc(Nc2ccccc2)s1)Nc1ccc(S(=O)(=O)N2CCOCC2)cc1,3,-14,-1,/,/,-1
Cc1nn(CCCC(=O)NCc2ccc(Cl)cc2)c(C)c1[N+](=O)[O-],4,-11,/,-1,-3,-1
C[C@H]1CCCCO[C@H](CN(C)S(=O)(=O)c2cccs2)[C@@H](C)CN([C@@H](C)CO)C(=O)c2cc(NC(=O)Nc3ccccc3)ccc2O1,/,/,48[16.7 µM],-23,/,/
CCn1c(C(=O)NC2CCC(C)CC2)cc2sccc21 (stereo not drawn),3,92*,-2,-6,16,-4
CC1Nc2ncnc(N3CCc4ccccc4C3)c2N(Cc2ccc(Cl)cc2)C1=O (stereo not drawn),5,-1,3,74*,/,/
CCOC(=O)Cn1c(=NC(=O)c2sc3ccccc3c2Cl)sc2cc(S(N)(=O)=O)ccc21,4,11,1,71*,-12,-1
O=C(CCOc1ccccc1)N1CCN(c2ccc(O)cc2)CC1,-2,10,-14,-35,50*,/
CCCNC(=O)C[C@@H]1CC[C@@H]2[C@@H](COc3ccc(NC(=O)C4CCCC4)cc3C(=O)N2C)O1,/,/,8[16.7 µM],-1,/,/
COc1ccc(CN2CC3(CCN(C(C)=O)CC3)c3c(n(C)c4cc(OC)ccc34)[C@H]2CO)cc1,/,/,/,-8,/,/
COc1ccc(S(=O)(=O)Nc2ccc3c(c2)CC(=O)N([C@H](C)CO)C[C@@H](C)[C@@H](CN(C)C(=O)Nc2ccc(F)cc2)O3)cc1,/,/,-1[16.7 µM],-6,/,/
COc1cc(Cl)ccc1OCc1cc(C(=O)N2CCN(C)C(=O)[C@@H]2C)no1,/,/,1,-1,43*,-2
CC1=NN(c2nc(-c3ccc(Cl)cc3)cs2)C(=O)C1,2,14,-2,/,/,-3
O=C(Nc1ccccc1O)c1cc2cc(Br)ccc2oc1=O,1,101*,/,3,?,17
COc1cccc(/C=C/C(=O)NNC(=O)c2ccccc2)c1OC,0,16,0,-15,34*,0
CCC(=O)N(C)C[C@@H]1Oc2cc(-c3ccncc3)ccc2S(=O)(=O)N([C@@H](C)CO)C[C@H]1C,/,/,8[16.7 µM],1,/,/
CCN(CC(=O)NCc1cccs1)C(=O)CCOc1ccccc1,0,-5,-5,-10,-3,0
SMILES,DYRK1A inh,MITF TRPM1 HTS,miR122 inh,INS-1E GSIS act,Wnt act,NSD2 HMT inh
CC(C)(C)c1ccc(-c2cc(-c3ccccc3O)[nH]n2)cc1,-3,-4,11,68*,-2,-1
CS(=O)(=O)Nc1ccc2c(c1)[C@H]1C[C@@H](CC(=O)NCc3ccc(-c4ccccc4)cc3)O[C@H](CO)[C@H]1O2,/,/,0[16.7 µM],-7,/,/
CCOC(=O)C1CCN(C(=O)c2cc(COc3ccc(OC)c4ccccc34)on2)CC1,1,9,-6,-4,40*,-4
C[C@H](CO)N1C[C@H](C)[C@@H](CN(C)Cc2ccc(Oc3ccccc3)cc2)Oc2c(NC(=O)C3CCOCC3)cccc2C1=O,/,/,100*[16.7 µM],-37,/,/
CCOC(=O)Cn1cnc2c(sc3nc(C)cc(C)c32)c1=O,3,/,/,4,38*,39
COC(=O)COc1ccc(C)cc1-n1nc2ccccc2n1,0,2,9,48*,-2,-2
C[C@@H]1CCCCO[C@@H](CN(C)S(=O)(=O)c2ccccc2)[C@H](C)CN([C@H](C)CO)C(=O)c2cc(NC(=O)Nc3cccc4ccccc34)ccc2O1,/,/,-1[16.7 µM],29,/,/
COC(=O)[C@H]1Cc2c([nH]c3ccccc23)[C@H](c2ccccc2)N1,0,-12,2,8,-3,1
CC(=O)N1[C@@H](CO)[C@H](c2ccc(-c3cccc(F)c3)cc2)[C@@H]1CNC(=O)C1CC1,/,/,-29[16.7 µM],-20,/,/
C[C@H]1CN([C@@H](C)CO)C(=O)Cc2cc(NC(=O)Nc3cccc4ccccc34)ccc2O[C@H]1CN(C)S(=O)(=O)c1cccs1,/,/,22[16.7 µM],2,/,/
NC(=O)C1CC(=O)N(c2ccc(OCc3ccc(Cl)c(Cl)c3)cc2)C1 (stereo not drawn),/,/,3,-22,54*,-1
O=C(C[C@@H]1CC[C@@H]2[C@H](COC[C@H](O)CN2S(=O)(=O)c2ccc(Oc3ccccc3)cc2)O1)Nc1ccccc1,/,/,-9[16.7 µM],-16,/,/
CC(NC(=O)c1csc2ccccc12)C1CCCO1 (stereo not drawn),4,19,-2,3,/,6
O=C(N/N=C/c1ccc(F)cc1)c1ccc(Br)cc1,0,52,15,0,6,3
COc1cc(NC(=O)c2ccco2)ccc1NC(=O)c1ccccc1Cl,-2,15,4,/,/,-5
COC(=O)C1=C(C)N(Cc2cccc(C(F)(F)F)c2)C(=NCc2ccc(OC)cc2)NC1c1ccc(F)cc1 (stereo not drawn),/,/,/,285*,-21,/
CCC(=O)N(CC)C[C@@H]1[C@@H](c2ccc(-c3cccnc3)cc2)[C@H](CO)N1C(C)=O,/,/,6[16.7 µM],10,/,/
C[C@@H]1CN(C)C(=O)Cc2cc(N(C)C)ccc2O[C@@H]1CN(C)S(C)(=O)=O,/,/,/,-3,/,/
CN(C)CC(=O)Nc1ccc2c(c1)[C@@H]1C[C@H](CC(=O)NC3CCCC3)O[C@@H](CO)[C@@H]1O2,/,/,1[16.7 µM],12,/,/
Cc1ccc2c(c1)Sc1c(ccc3ccccc13)N2,-8,8,15,-5,46*,2
